In PubChem BioAssay (Tox21):
Values joined by “and” are separate entries in the source; they are usually repeats but may differ in a detail not shown here. Equal entries are not always repeated. Records with an inconclusive call do not appear. Active and inactive are the calls of the source. Calls come from the whole dose curve; as a rule, active = well fitted curve in the direction sought with a large enough effect in the repeat runs; inconclusive = weak or mixed curves; inactive = no such curve, though single readings can be large; an effect the other way counts as inactive or inconclusive.

Tests used:
[1] = qHTS RealTime-Glo MT Cell Viability Assay in HepG2 cells - 8 hour (AID 1224873); note: nearly all actives have a fitted effect of over 55% in size; note: potency is the fitted concentration of half-maximal effect
In short: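 Real-time viability: cells seeded at 600 per well together with NanoLuc and cell-permeant prosubstrate, compounds added after 5 h incubation. Luminescence tracked at 0, 8, 16, 24, 32 and 40 h of exposure.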

[2] = qHTS RealTime-Glo MT Cell Viability Assay in HEK293 cells - 40 hour (AID 1224874); details: RealTime-Glo luminescence; max response: hits give low values; note: nearly all actives have a fitted effect of over 50% in size; note: potency is the fitted concentration of half-maximal effect
In short: (§1)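 HEK293 cells mixed with RealTime-Glo reagents (NanoLuc plus cell-permeant prosubstrate) at 600 cells/well, preincubated 5 h at 37 C/5% CO2, then given 23 nL compound in DMSO. Nonlytic luminescence from viable cells was read at 0, 8, 16, 24, 32 and 40 h.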

[3] = A CellTox Green Cytotoxicity Assay to monitor cytotoxicity in HEK293 cells - 24 hour (AID 1224875); note: nearly all actives have a fitted effect of over 45% in size; note: potency is the fitted concentration of half-maximal effect
In short: (§2)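 HEK293 cells premixed with CellTox Green dye were seeded at 600 cells/well and left 5 h at 37 C/5% CO2 before pin transfer of 23 nL compound in DMSO. Fluorescence from dye bound to dead-cell DNA was read during 40 h treatment.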

[4] = A CellTox Green Cytotoxicity Assay to monitor cytotoxicity in HepG2 cells - 16 hour (AID 1224876); note: nearly all actives have a fitted effect of over 45% in size; note: potency is the fitted concentration of half-maximal effect
In short: (§3)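 HepG2 cells were seeded together with the CellTox Green dye at 600 cells/well, left 5 h at 37 C/5% CO2, then given compounds in DMSO. Fluorescence from dye bound to dead-cell DNA was read repeatedly over 40 h of treatment at 37 C.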

[5] = qHTS RealTime-Glo MT Cell Viability Assay in HepG2 cells - 32 hour (AID 1224877); note: nearly all actives have a fitted effect of over 55% in size; note: potency is the fitted concentration of half-maximal effect
In short: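 Tox21 10K library screened in qHTS format on HepG2 cells carrying RealTime-Glo reagents. Compounds were added after a 5 h preincubation, and the luminescent signal from continuous culture was measured repeatedly during 40 h treatment.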

[6] = A CellTox Green Cytotoxicity Assay to monitor cytotoxicity in HepG2 cells - 24 hour (AID 1224878); note: nearly all actives have a fitted effect of over 45% in size; note: potency is the fitted concentration of half-maximal effect
In short: as §3

[7] = A CellTox Green Cytotoxicity Assay to monitor cytotoxicity in HepG2 cells - 40 hour (AID 1224879); note: nearly all actives have a fitted effect of over 40% in size; note: potency is the fitted concentration of half-maximal effect
In short: as §3

[8] = qHTS RealTime-Glo MT Cell Viability Assay in HEK293 cells - 0 hour (AID 1224880); note: top concentration of the series differs between compounds; nearly all actives have a fitted effect of over 45% in size
In short: as §1

[9] = A CellTox Green Cytotoxicity Assay to monitor cytotoxicity in HEK293 cells - 32 hour (AID 1224881); note: nearly all actives have a fitted effect of over 40% in size; note: potency is the fitted concentration of half-maximal effect
In short: as §2

[10] = A CellTox Green Cytotoxicity Assay to monitor cytotoxicity in HepG2 cells - 0 hour (AID 1224882); note: nearly all actives have a fitted effect of over 35% in size; note: potency is the fitted concentration of half-maximal effect
In short: as §3
% is set by controls: 0 for no effect and ±100 for the full control effect.

CCCCCCCCCCCCCCCC
inactive: Potency [1] | max response [2] 15.7% | Potency [3] | Potency [4] | Potency [5] | Potency [6] | Potency [7] | Potency [8] | Potency [9] | Potency [10]

CCO[Si](C)(C)OCC
inactive: Potency [1] | max response [2] -0.247% | Potency [3] | Potency [4] | Potency [5] | Potency [6] | Potency [7] | Potency [8] | Potency [9] | Potency [10]

OCCCS
inactive: Potency [1] | max response [2] 7.88% | Potency [3] | Potency [4] | Potency [5] | Potency [6] | Potency [7] | Potency [8] | Potency [9] | Potency [10]

CCC1(c2cnc[nH]2)Cc2ccccc2C1
inactive: Potency [1] | max response [2] -4.11% | Potency [3] | Potency [4] | Potency [5] | Potency [6] | Potency [7] | Potency [8] | Potency [9] | Potency [10]

CC(=O)Oc1ccc(C2(c3ccc(OC(C)=O)cc3)C(=O)Nc3ccccc32)cc1
inactive: Potency [1] | max response [2] -6.95% | Potency [3] | Potency [4] | Potency [5] | Potency [6] | Potency [7] | Potency [8] | Potency [9] | Potency [10]

CC(C)=CC1CC(C)CCO1 (stereo not given)
inactive: Potency [1] | max response [2] 2.02% | Potency [3] | Potency [4] | Potency [5] | Potency [6] | Potency [7] | Potency [8] | Potency [9] | Potency [10]

Clc1ccccc1CN1CCc2sccc2C1
inactive: Potency [1] | max response [2] -22.8% | Potency [3] | Potency [4] | Potency [5] | Potency [6] | Potency [7] | Potency [8] | Potency [9] | Potency [10]

C=CC(C)(CCC=C(C)C)OC(=O)/C=C/c1ccccc1 (stereo not given)
inactive: Potency [1] | max response [2] -2.78% | Potency [5] | Potency [8]
active: Potency [3] 27.5 µM | Potency [4] 27.5 µM | Potency [6] 38.9 µM | Potency [7] 43.6 µM | Potency [9] 38.9 µM | Potency [10] 27.5 µM

COc1ccccc1C=O
inactive: Potency [1] | max response [2] 3.17% | Potency [3] | Potency [4] | Potency [5] | Potency [6] | Potency [7] | Potency [8] | Potency [9] | Potency [10]

COc1ccc(C#N)cc1
inactive: Potency [1] | max response [2] -13.1% | Potency [3] | Potency [4] | Potency [5] | Potency [6] | Potency [7] | Potency [8] | Potency [9] | Potency [10]

CCCCCCCCCCCCCC[n+]1ccccc1
active: Potency [1] 49 µM | Potency [2] 1.74 µM | Potency [3] 38.9 µM | Potency [4] 19.5 µM | Potency [5] 12.3 µM | Potency [6] 15.5 µM | Potency [7] 11 µM | Potency [9] 34.7 µM
inactive: Potency [8] | Potency [10]

C=CC(=C)CCC=C(C)C
inactive: Potency [1] | max response [2] 8.59% | Potency [3] | Potency [4] | Potency [5] | Potency [6] | Potency [7] | Potency [8] | Potency [9] | Potency [10]

CCN(CC)c1cccc(C)c1
inactive: Potency [1] | max response [2] -4.54% | Potency [3] | Potency [4] | Potency [5] | Potency [6] | Potency [7] | Potency [8] | Potency [9] | Potency [10]

Cc1cnccn1
inactive: Potency [1] | max response [2] 8.17% | Potency [3] | Potency [4] | Potency [5] | Potency [6] | Potency [7] | Potency [8] | Potency [9] | Potency [10]

CCc1c(Br)c(Br)c(Br)c(Br)c1Br
inactive: Potency [1] | max response [2] 4.82% | Potency [3] | Potency [4] | Potency [5] | Potency [6] | Potency [7] | Potency [8] | Potency [9] | Potency [10]

C[C@H]1O[C@@H](O[C@H]2[C@@H](O)C[C@H](O[C@H]3[C@@H](O)C[C@H](O[C@H]4CC[C@@]5(C)[C@H](CC[C@@H]6[C@@H]5C[C@@H](O)[C@]5(C)[C@@H](C7=CC(=O)OC7)CC[C@]65O)C4)O[C@@H]3C)O[C@@H]2C)C[C@H](O)[C@@H]1O
active: Potency [2] 61.7 nM and 54.3 nM
inactive: Potency [1] | Potency [3] | Potency [4] | Potency [5] | Potency [6] | Potency [7] | Potency [8] | Potency [9] | Potency [10]

C/C=C/CO
inactive: Potency [1] | max response [2] 8.59% | Potency [3] | Potency [4] | Potency [5] | Potency [6] | Potency [7] | Potency [8] | Potency [9] | Potency [10]

CCCCCCCCCCCC(=O)N(CC)CC
inactive: Potency [1] | max response [2] -24.4% | Potency [3] | Potency [4] | Potency [5] | Potency [6] | Potency [7] | Potency [8] | Potency [9] | Potency [10]

OCCC(O)CO (stereo not given)
inactive: Potency [1] | max response [2] 15.6% | Potency [3] | Potency [4] | Potency [5] | Potency [6] | Potency [7] | Potency [8] | Potency [9] | Potency [10]

CCOC(/C=C(\C)CCC=C(C)C)OCC
inactive: Potency [1] | max response [2] 9.38% | Potency [3] | Potency [4] | Potency [5] | Potency [6] | Potency [7] | Potency [8] | Potency [9] | Potency [10]
